# Counter-ions that a name gives are not always drawn.
# How the values were obtained:
# Assay in all cases: thermal shift delta Tm vs DMSO control; higher = stronger stabilization (binding)
# Settings in all cases: 12.5 µM; protein concentration 2 µM
# LOC_OS02G45750-cb003 = system: LOC_OS02G45750-cb003
# Summary of the method: (§1)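 Thermal shift values come from differential scanning fluorimetry on purified rice kinase domains made in E. coli, with melting temperatures obtained from Boltzmann fits. Samples of 19.5 μl held 2 μM kinase, 100 mM potassium phosphate pH 7.5, 150 mM NaCl, 10% glycerol, 5 × SYPRO Orange and compound in DMSO, and were heated from 25°C to 95°C at 0.05°C/s. Each shift is a triplicate mean relative to the DMSO-only protein sample.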
# LOC_OS02G54510-cb004 = system: LOC_OS02G54510-cb004
# Summary of the method: as §1
# LOC_OS03G04050-cb001 = system: LOC_OS03G04050-cb001
# Summary of the method: as §1
# LOC_OS03G12390-cb001 = system: LOC_OS03G12390-cb001
# Summary of the method: as §1
# LOC_OS03G27990-cb004 = system: LOC_OS03G27990-cb004
# Summary of the method: as §1
# LOC_OS03G50450-cb001 = system: LOC_OS03G50450-cb001
# Summary of the method: as §1
# LOC_OS03G50810-cb003 = system: LOC_OS03G50810-cb003
# Summary of the method: as §1
# LOC_OS04G35114-cb001 = system: LOC_OS04G35114-cb001
# Summary of the method: as §1
# LOC_OS04G38480-cb003 = system: T1, LOC_OS04G38480-cb003
# T1 sequence (whole entry): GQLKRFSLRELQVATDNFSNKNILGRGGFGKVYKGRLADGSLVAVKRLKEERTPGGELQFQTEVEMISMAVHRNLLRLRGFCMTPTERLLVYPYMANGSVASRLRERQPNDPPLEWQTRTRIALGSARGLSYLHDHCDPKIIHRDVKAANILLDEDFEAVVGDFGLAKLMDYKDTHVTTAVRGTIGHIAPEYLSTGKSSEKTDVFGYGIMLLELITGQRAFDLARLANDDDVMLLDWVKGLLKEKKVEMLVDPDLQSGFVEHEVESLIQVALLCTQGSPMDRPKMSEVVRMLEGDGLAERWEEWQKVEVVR
# Summary of the method: as §1
# LOC_OS04G41100-cb001 = system: T2, LOC_OS04G41100-cb001
# T2 sequence (whole entry): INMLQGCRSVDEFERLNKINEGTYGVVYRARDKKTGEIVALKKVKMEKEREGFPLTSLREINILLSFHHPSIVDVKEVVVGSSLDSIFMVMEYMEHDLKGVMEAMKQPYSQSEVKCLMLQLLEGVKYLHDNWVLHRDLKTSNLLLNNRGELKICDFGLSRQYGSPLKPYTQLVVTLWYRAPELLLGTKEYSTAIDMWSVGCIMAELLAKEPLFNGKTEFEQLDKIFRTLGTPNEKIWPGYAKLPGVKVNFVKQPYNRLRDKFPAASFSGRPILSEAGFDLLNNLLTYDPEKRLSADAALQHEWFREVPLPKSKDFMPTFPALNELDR
# Summary of the method: as §1
# LOC_OS04G57630-cb004 = system: LOC_OS04G57630-cb004
# Summary of the method: as §1
# LOC_OS05G07850-cb002 = system: LOC_OS05G07850-cb002
# Summary of the method: as §1
# LOC_OS05G16824-cb004 = system: LOC_OS05G16824-cb004
# Summary of the method: as §1
# LOC_OS05G28520-cb001 = system: LOC_OS05G28520-cb001
# Summary of the method: as §1
# LOC_OS05G30820-cb001 = system: LOC_OS05G30820-cb001
# Summary of the method: as §1
# LOC_OS05G43570-cb004 = system: LOC_OS05G43570-cb004
# Summary of the method: as §1
# LOC_OS06G16330-cb003 = system: LOC_OS06G16330-cb003
# Chain of LOC_OS06G16330-cb003 (as listed by the source): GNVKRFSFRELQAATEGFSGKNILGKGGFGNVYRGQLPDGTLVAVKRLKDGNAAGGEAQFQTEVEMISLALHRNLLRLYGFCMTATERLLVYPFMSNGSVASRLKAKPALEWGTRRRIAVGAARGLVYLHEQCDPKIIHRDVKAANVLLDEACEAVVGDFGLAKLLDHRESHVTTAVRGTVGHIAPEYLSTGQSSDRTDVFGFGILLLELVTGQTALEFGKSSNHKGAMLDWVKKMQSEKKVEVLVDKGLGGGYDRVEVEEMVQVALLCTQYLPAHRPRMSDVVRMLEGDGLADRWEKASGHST
# Summary of the method: as §1
# LOC_OS06G22820-cb001 = system: T3, LOC_OS06G22820-cb001
# T3 sequence (whole entry): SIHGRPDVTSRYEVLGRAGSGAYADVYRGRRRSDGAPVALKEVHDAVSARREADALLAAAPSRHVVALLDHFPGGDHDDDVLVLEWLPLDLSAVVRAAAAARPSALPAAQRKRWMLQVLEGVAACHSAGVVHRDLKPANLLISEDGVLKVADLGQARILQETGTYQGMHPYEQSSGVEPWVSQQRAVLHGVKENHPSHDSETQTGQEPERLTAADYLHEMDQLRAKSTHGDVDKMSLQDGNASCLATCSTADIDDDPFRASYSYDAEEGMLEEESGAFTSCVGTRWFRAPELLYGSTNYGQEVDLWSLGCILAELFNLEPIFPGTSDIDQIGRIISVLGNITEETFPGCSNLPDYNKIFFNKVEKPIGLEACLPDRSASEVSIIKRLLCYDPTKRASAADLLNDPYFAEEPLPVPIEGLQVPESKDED
# Summary of the method: as §1
# LOC_OS07G06570-cb004 = system: LOC_OS07G06570-cb004
# Summary of the method: as §1
# LOC_OS07G07230-cb001 = system: LOC_OS07G07230-cb001
# Summary of the method: as §1
# 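Note: purified Escherichia coli-expressed rice kinase domain construct.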
SMILES,thermal shift delta Tm (LOC_OS02G45750-cb003),thermal shift delta Tm (LOC_OS02G54510-cb004),thermal shift delta Tm (LOC_OS03G04050-cb001),thermal shift delta Tm (LOC_OS03G12390-cb001),thermal shift delta Tm (LOC_OS03G27990-cb004),thermal shift delta Tm (LOC_OS03G50450-cb001),thermal shift delta Tm (LOC_OS03G50810-cb003),thermal shift delta Tm (LOC_OS04G35114-cb001),thermal shift delta Tm (LOC_OS04G38480-cb003),thermal shift delta Tm (LOC_OS04G41100-cb001),thermal shift delta Tm (LOC_OS04G57630-cb004),thermal shift delta Tm (LOC_OS05G07850-cb002),thermal shift delta Tm (LOC_OS05G16824-cb004),thermal shift delta Tm (LOC_OS05G28520-cb001),thermal shift delta Tm (LOC_OS05G30820-cb001),thermal shift delta Tm (LOC_OS05G43570-cb004),thermal shift delta Tm (LOC_OS06G16330-cb003),thermal shift delta Tm (LOC_OS06G22820-cb001),thermal shift delta Tm (LOC_OS07G06570-cb004),thermal shift delta Tm (LOC_OS07G07230-cb001)
O=C(Nc1cccnc1)c1cc(-c2ccnc(F)c2)ccc1OCc1ccccc1,1.01 °C,0.22 °C,0.77 °C,4.48 °C,0.39 °C,0.36 °C,0.76 °C,0.97 °C,1.76 °C,0.25 °C,0.47 °C,4.72 °C,1.19 °C,0.34 °C,0.36 °C,-0.18 °C,-0.02 °C,0.4 °C,0.99 °C,0.03 °C
COC(=O)[C@]12CCC(C)(C)C[C@H]1[C@H]1C(=O)C=C3[C@@]4(C)C=C(C#N)C(=O)C(C)(C)[C@@H]4CC[C@@]3(C)[C@]1(C)CC2 [Bardoxolone Methyl],0.78 °C,-3.73 °C,-0.12 °C,-11.6 °C,-4.29 °C,-0.95 °C,-3.78 °C,-4.61 °C,-6.53 °C,-1.7 °C,-4.85 °C,-6.24 °C,-7.05 °C,-4.77 °C,0.07 °C,-2.54 °C,-3.91 °C,0.1 °C,0.47 °C,0.11 °C
CO[C@@H](C)Cn1c(=O)n(C)c2cnc3ccc(-c4cncc(C(C)(C)O)c4)cc3c21,1.57 °C,0.18 °C,0.72 °C,0.09 °C,0.68 °C,0.89 °C,0.67 °C,3.42 °C,1.29 °C,0.38 °C,0.18 °C,4.35 °C,-0.98 °C,0.31 °C,0.49 °C,0.43 °C,0.71 °C,0.7 °C,0.91 °C,0.7 °C
CNc1nc(Nc2cnn([C@H]3CCN(C4COC4)C[C@@H]3F)c2Cl)ncc1C(F)(F)F,10.5 °C,0.35 °C,0.37 °C,9.14 °C,2.39 °C,5.54 °C,4.12 °C,4.01 °C,3.09 °C,0.6 °C,1.85 °C,10.8 °C,5.54 °C,0.59 °C,0.51 °C,0.4 °C,5.64 °C,0.65 °C,0.89 °C,0.28 °C
O=C1NC(=O)[C@@H](c2cn3c4c(cccc24)CCC3)[C@@H]1c1c[nH]c2ccccc12 [Tivantinib (ARQ 197)],0.51 °C,0.03 °C,0.44 °C,-0.01 °C,0.43 °C,0.17 °C,0.07 °C,0.51 °C,0.13 °C,0.36 °C,0.47 °C,0.25 °C,-2.47 °C,0.49 °C,0.62 °C,0.57 °C,0.29 °C,0.65 °C,0.51 °C,0.56 °C
CCn1c(-c2nonc2N)nc2c(C#CC(C)(C)O)ncc(OC[C@H]3CCCNC3)c21,0.16 °C,-0.17 °C,0.51 °C,-0.08 °C,0.32 °C,0.05 °C,0.05 °C,0.41 °C,0.66 °C,1.1 °C,0.06 °C,0.29 °C,-1.28 °C,0.27 °C,0.49 °C,1.47 °C,-0.37 °C,0.88 °C,0.7 °C,0.32 °C
COc1ccc(S(=O)(=O)N(C(C)=O)c2ccccc2/C=C/c2cc[n+]([O-])cc2)cc1,-0.35 °C,-0.24 °C,0.19 °C,0.13 °C,-0.03 °C,0.17 °C,0.09 °C,0.01 °C,0.55 °C,0.61 °C,0.43 °C,0.92 °C,-6.15 °C,0.67 °C,0.66 °C,0.45 °C,0.41 °C,0.58 °C,1.06 °C,0.31 °C
N#Cc1c(O)c2c(-c3ccc(-c4ccccc4O)cc3)csc2[nH]c1=O,1.29 °C,0.51 °C,0.84 °C,0.75 °C,0.45 °C,0.66 °C,0.88 °C,0.58 °C,1.99 °C,0.62 °C,0.93 °C,0.59 °C,-0.44 °C,1.06 °C,0.78 °C,1.18 °C,1.03 °C,0.91 °C,1.2 °C,0.19 °C
COc1cc2ncc(-c3ccccc3)nc2cc1OC [Tyrphostin AG 1296],4.58 °C,-0.11 °C,0.13 °C,0.49 °C,0.74 °C,0.48 °C,1.56 °C,3.93 °C,0.73 °C,0.13 °C,0.05 °C,5.59 °C,2.99 °C,-0.06 °C,0.8 °C,0.08 °C,2.24 °C,0.24 °C,1.65 °C,0.83 °C
COc1nccnc1NS(=O)(=O)c1ccc(NC(=O)/C=C/c2ccc([N+](=O)[O-])s2)cc1 [Necrosulfonamide],-0.78 °C,0.22 °C,0.43 °C,-0.66 °C,1.32 °C,-0.09 °C,0.29 °C,1.14 °C,0.24 °C,-0.12 °C,-0.33 °C,-1.15 °C,-2.3 °C,-0.14 °C,0.41 °C,0.39 °C,-0.03 °C,0.79 °C,0.22 °C,0.63 °C
CC(C)(C)S(=O)(=O)c1ccc2nccc(Nc3n[nH]c4ccc(F)cc34)c2c1,0.81 °C,0.59 °C,0.15 °C,0.75 °C,0.12 °C,-0.21 °C,0.11 °C,3.68 °C,0.32 °C,0.12 °C,0.34 °C,2.55 °C,-0.25 °C,-0.33 °C,0.52 °C,0.22 °C,0.6 °C,0.36 °C,0.6 °C,0.92 °C
CNC(=O)c1cc(Oc2ccc(NC(=O)Nc3ccc(Cl)c(C(F)(F)F)c3)c(F)c2)ccn1 [Regorafenib (BAY 73-4506)],0.96 °C,0.56 °C,0.64 °C,0.1 °C,0.17 °C,0.33 °C,0.11 °C,0.48 °C,0.48 °C,0.52 °C,0.11 °C,1.47 °C,-2.37 °C,0.42 °C,0.34 °C,0.38 °C,-0.02 °C,0.83 °C,0.59 °C,0.35 °C
CN1CC[C@H](c2c(O)cc(O)c3c(=O)cc(-c4ccccc4Cl)oc23)[C@H](O)C1 [Flavopiridol HCl],1.65 °C,0.99 °C,0.18 °C,2.02 °C,1.25 °C,0.4 °C,0.81 °C,1.99 °C,1.82 °C,0.56 °C,0.77 °C,4.9 °C,0.91 °C,0.55 °C,0.9 °C,0.71 °C,3.57 °C,1.71 °C,0.71 °C,0.03 °C

# Reference: the supplement of paper PMC9694430
